Consider 24 compounds from PubChem BioAssay (NCI).

Holding throughout (experiment): NCI-60 one-dose screen, 48 h (100 = growth as untreated, 0 = no growth, -100 = all killed)
Holding throughout (details): 10 µM unless noted

Experiment [1] concerns HCT-15 colon.
For experiment [2], the system named is HT29 colon.
Experiment [3] relates to SNB-75 CNS.
Experiment [4] relates to SNB-19 CNS.
For experiment [5], the system named is U251 CNS.
In experiment [6] the test system is PC-3 prostate.
Experiment [7] deals with SK-MEL-5 melanoma.
Experiment [8] deals with UACC-62 melanoma.
In experiment [9] the test system is LOX IMVI melanoma.
Experiment [10] has as its system SK-MEL-28 melanoma.

Compounds without any hit were thinned out: in the full panel of roughly 83,000, 20% have a hit.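 How to read the values: 0–100, growth inhibition (40 = 60% inhibited); 0, no net growth; -100 to 0, cell death (-40 = 40% of starting cells died; -100 = all dead).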 Values without a mark were called inactive. The source made the active and inactive calls. The calls were made as follows: active = growth percent below 10; inactive = the rest.

As to `CSc1nc(-c2ccco2)c(C#N)c(=O)n1C`, the growth in [1] is 98.1%; in experiment [2] it was 113%; in experiment [3], 89.3%; in experiment [4], 93.7%; in [5], 103%; in experiment [6], 94.4%. For the same compound, the growth was 101% in experiment [7], 99.5% in experiment [8], 97.2% in experiment [9] and 109% in experiment [10].

For `Fc1ccc(/C=C/[C@@H]2C[C@@H](F)CCO2)cc1`, the growth was 93.7% in experiment [1]; 99.9% in experiment [2]; 99.3% in experiment [3]; 93.8% in experiment [4]; 111% in experiment [5]; 43.6% in [6]. The growth in [7] is 98%; in [8] it was 90.9%; in experiment [9], 96.9%; in experiment [10], 92.9%.

Take `COc1ccc(C(=O)C/C(=C\c2ccc(O)c(OC)c2)C(=O)NN)cc1`: the growth in [1] is 64.2%; in [2], 102%; in experiment [3], 99.6%; in experiment [4], 85%; in experiment [5] it was 84.9%; in experiment [6], 67.3%. Also, the growth was 75% in experiment [7], 75.8% in experiment [8], 82.2% in experiment [9] and 75.6% in experiment [10].

`O=C(Nc1cccnc1Nc1ccccc1)c1cn(Cc2cccc(Oc3ccccc3)c2)nn1`: the growth in experiment [1] is 30.5%; in [2], 38.2%; in experiment [3] it was 47.6%; in experiment [4], 64.5%; in experiment [5], 54.4%; in [6], 49.3%. Also, the growth in [7] was 26.6%; in experiment [8] it was 32.8%; in [9], 37%; in [10] it was 55.1%.

Regarding `N#CC1=C(N)Oc2c(sc3c(F)cccc23)C1c1ccc([N+](=O)[O-])cc1` (stereo not given), the growth was -54.5% (active) in [1]; -13.6% (active) in [2]; -35.3% (active) in [3]; -27.9% (active) in experiment [4]; -64.5% (active) in experiment [5]; -10.4% (active) in [6]. Moreover, the growth in experiment [7] is -95.9% (active); in experiment [8], -75.6% (active); in experiment [9] it was -83.1% (active); in experiment [10], -44.1% (active).

As for `O=c1c2ccccc2n(C[C@H]2CO2)c2ccccc12`, the growth in experiment [1] was -16.8% (active); in [2] it was 2.83% (active); in experiment [3], -29.4% (active); in experiment [4], 22.3%; in [5], -6.13% (active); in [6], 19.2%. Also, the growth in [7] is -80.8% (active); in experiment [8] it was -83.4% (active); in [9], -54.3% (active); in [10] it was 2.83% (active).

For the compound `Cc1nc2sc(C(=O)Nc3cccc4ccccc34)c(N)c2cc1C(=O)c1ccccc1`, the growth in experiment [1] was 14%; in experiment [2] it was 14.7%; in [3], 11.9%; in experiment [4], 26.9%; in [5], 22.8%; in [6] it was 21.3%. Moreover, the growth in experiment [7] is 25%; in [8], 33.4%; in experiment [9], 41.8%; in experiment [10], 59.8%.

Turning to `CCOC(=O)C1=C(CCl)N(C)C(=O)NC1c1ccc2c(c1)OCO2` (stereo not given), the growth in experiment [1] is 34.4%; in experiment [2], 38.7%; in [3], 28.8%; in [4], 84.5%; in experiment [5], 68%; in [6], 36.8%. The growth in [7] was 81.9%; in experiment [8] it was 73.2%; in experiment [9], 40.9%; in experiment [10] it was 79%.

For the compound `Cn1c(=O)[nH]c(=O)c2nc3c(nc21)-c1ccccc1C3=O`, the growth is 102% in experiment [1]; 101% in [2]; 88.9% in [3]; 98.1% in [4]; 106% in experiment [5]; 95.8% in [6]. For the same compound, the growth in [7] was 98.5%; in [8], 91.2%; in experiment [9] it was 95.9%; in experiment [10] it was 97.4%.

Regarding `O=C(OCc1ccc2c(Cl)cc(Cl)c(O)c2n1)N1CCN(C(=O)c2cc3ccccc3[nH]2)CC1`, the growth was 22.2% in experiment [1]; 59.3% in experiment [2]; 36.3% in experiment [3]; 24.5% in experiment [4]; 13.6% in experiment [5]; 24.9% in experiment [6]. Moreover, the growth in [7] was 25.1%; in experiment [8], -2.56% (active); in [9], 24.6%; in [10] it was 39.2%.

As for `Nc1cc(-c2ccc(Cl)cc2)nn1-c1nnc(/C=C/c2ccco2)c(=O)[nH]1`, the growth in [1] was 38.1%; in [2], 44.2%; in experiment [3], 67.3%; in [4], 57.8%; in [5], 50.6%; in experiment [6], 52.6%. The growth in experiment [7] was 46%; in [8], 52.5%; in experiment [9], 49.9%; in [10] it was 66.4%.

Regarding `O=S(=O)(Nc1cc(Sc2nc3ccccc3s2)c(O)c2ccccc12)c1ccc2ccccc2c1`, the growth in [1] was 97.5%; in experiment [2], 115%; in experiment [3], 88.2%; in [4], 106%; in experiment [5], 86.6%; in experiment [6] it was 77.3%. In addition, the growth was 74.5% in experiment [7], 99.1% in experiment [8], 60.1% in [9] and 116% in experiment [10].

As for `N[C@@H]1CCC[C@H]1NCCCCN1C(=O)c2cccc3cc([N+](=O)[O-])cc(c23)C1=O`, the growth in [1] is 59.9%; in experiment [2], 14.3%; in experiment [3], 38.1%; in [4] it was 39.1%; in experiment [5] it was 33.7%; in experiment [6], 39%. Also, the growth in experiment [7] is 62.4%; in [8], 66.3%; in [9], 14.9%; in experiment [10], 85.7%.

Take `N#Cc1c(-c2ccccc2)nc2c(c(-c3ccccc3)nn2-c2ccccc2)c1-c1ccc(N2CCCCC2)cc1`: the growth was 107% in experiment [1]; 110% in experiment [2]; 84.2% in [3]; 99.3% in experiment [4]; 96.8% in [5]; 90.5% in experiment [6]. The growth was 99.2% in [7], 92.8% in [8], 96% in experiment [9] and 106% in [10].

As to `O=C(Nc1cccnc1Nc1ccc(Cl)cc1)c1cn(Cc2cccc(Oc3ccccc3)c2)nn1`, the growth is 25.6% in experiment [1]; 27.2% in [2]; 42.1% in [3]; 50.1% in [4]; 39.4% in experiment [5]; 35% in experiment [6]. The growth is 12.6% in experiment [7], 30.6% in [8], 31.1% in experiment [9] and 61.7% in experiment [10].

Consider `Ic1ccc(Nc2nc3nonc3nc2Nc2ccc(I)cc2)cc1`, for which the growth in experiment [1] was -11.5% (active); in experiment [2] it was 0.391% (active); in [3], 24.7%; in [4], 22.4%; in experiment [5], 6.94% (active); in experiment [6] it was 4.36% (active). Also, the growth was -81.2% (active) in experiment [7], -28.2% (active) in [8], -3.56% (active) in [9] and 12.2% in [10].

With `COC(=O)[C@@]1(C)CC[C@]2(C)CC[C@]3(C)C4=CC=C5C(=CC(=O)C(O)=C5C)[C@]4(C)[C@@H](O)C[C@@]3(C)[C@@H]2C1`, the growth was 1.43% (active) in [1]; 31.1% in [2]; 70.5% in experiment [3]; 22.9% in experiment [4]; -10.1% (active) in [5]; 29.1% in experiment [6]. Also, the growth in experiment [7] was 60.7%; in [8] it was 29.6%; in experiment [9], -56.3% (active); in experiment [10], -17.8% (active).

For `[N-]=[N+]=NCC1OC(n2cnc3c(NC(=O)Nc4ccccc4)ncnc32)C2OC(=O)CC12` (stereo not given), the growth in experiment [1] is 91.2%; in experiment [2], 109%; in [3], 93.7%; in experiment [4], 106%; in [5], 110%; in [6] it was 97.4%. Further, the growth in [7] is 106%; in experiment [8], 107%; in [9], 93.2%; in experiment [10] it was 118%.

Consider `Cc1cccc(-c2nc(C(C)C)sc2-c2ccnc(NCCCNS(=O)(=O)c3ccc(Cl)cc3)c2)c1`, for which the growth was 36.5% in experiment [1]; 16.9% in experiment [2]; 97.5% in experiment [3]; 89.6% in [4]; 73% in experiment [5]; 50% in [6]. In addition, the growth in experiment [7] was 87.6%; in [8], 96.4%; in [9] it was 75%; in [10] it was 90.6%.

Consider `Oc1c(I)cc(I)cc1CN(Cc1ccccn1)Cc1ccccn1`, for which the growth was 21.3% in [1]; 25.5% in experiment [2]; 30% in experiment [3]; 22.3% in experiment [4]; 7% (active) in experiment [5]; 28% in [6]. Moreover, the growth is -33.5% (active) in experiment [7], 3.88% (active) in [8], 7.25% (active) in [9] and 28.5% in experiment [10].

`COc1cc(-c2nccc3[nH]c(-c4cccc5[nH]ccc45)nc23)cc(OC)c1OC`: the growth in experiment [1] was 17.6%; in experiment [2] it was -3.78% (active); in experiment [3], 73.6%; in [4], 49.1%; in [5] it was 13.6%; in experiment [6] it was 11.8%. Further, the growth is -45.8% (active) in [7], 51.4% in experiment [8], 20.6% in experiment [9] and 76.9% in [10].

Turning to `O=c1cc(-c2ccccc2)nc(SCc2nc3cc(Cl)c(Cl)cc3[nH]2)[nH]1`, the growth in experiment [1] was 98%; in experiment [2], 96.4%; in experiment [3], 86%; in experiment [4], 109%; in experiment [5], 99.9%; in experiment [6], 103%. Also, the growth in [7] was 105%; in experiment [8] it was 105%; in experiment [9] it was 98%; in experiment [10], 111%.

For `COc1cc(/C=C/C(=O)N2CCN(C(=O)c3cc(OC)c(OC)c(OC)c3)CC2)ccc1OCCCOc1cc2c(cc1OC)C(=O)N1CCC[C@H]1C=N2`, the growth was 43.4% in [1]; 13.5% in experiment [2]; -48.1% (active) in experiment [3]; 13.8% in [4]; 7.58% (active) in [5]; -43% (active) in experiment [6]. The growth in [7] was 2.69% (active); in experiment [8], -90.1% (active); in experiment [9], 1.38% (active); in experiment [10] it was -47.3% (active).

As to `C[C@H](c1nc2ccc(C#N)cc2[nH]1)[C@H]1CC[C@H]2[C@@H]3CCC4=CC(=O)CC[C@]4(C)[C@H]3CC[C@]12C`, the growth in experiment [1] was 44.7%; in [2], 32.9%; in [3], 75.7%; in experiment [4], 71.6%; in experiment [5], 65.3%; in experiment [6], 28.5%. Besides, the growth in experiment [7] is 50.4%; in [8], 56.6%; in [9] it was 71.7%; in experiment [10], 89.4%.
